According to PubChem BioAssay AID1159580 (chemical genetic matrix, 2015):
Several values for one entry are separate records, joined by “and”; a condition that tells them apart may be missing. Equal values may be shown once. Among all 5,500 compounds or so, about 2,000 (36%) were called active. Inconclusive results (about 18%) are left out. No stated cut-off is given here; in the data, active means normalized growth mostly below about 0.91 (no sharp cut-off); inconclusive means no clear call, values can overlap the other calls; inactive means mostly above about 0.92. The list shows a part of the results.

Experiment: chemical genetic growth profiling, strain panel (AID 1159580);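 further: tested at 20 µM; growth read once vehicle control cultures reached saturation at 30 °C; 1 = growth at the plate median or of vehicle wells; lower values mean less growth of the strain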
Conditions: S. cerevisiae deletion strains, growth OD

Measured: normalized growth

OC[C@H]1O[C@@H](O[C@@H]2[C@@H](CO)O[C@](O)(CO)[C@H]2O)[C@H](O)[C@@H](O)[C@H]1O
inactive: locus YAL021C, strain ccr4, hits give low values 1.02 | locus YAL026C, strain drs2, hits give low values 1.01 | locus YAL030W, strain snc1, hits give low values 1 | locus YBL061C, strain skt5, hits give low values 1.02 | locus YBR009C, strain hhf1, hits give low values 1.01 | locus YBR021W, strain FUR4, hits give low values 0.983 | locus YBR023C, strain chs3, hits give low values 0.995 | locus YBR171W, strain sec66, hits give low values 1.02 | locus YBR229C, strain ROT2, hits give low values 0.986 | locus YBR231C, strain swc5, hits give low values 1.01 | locus YBR279W, strain paf1, hits give low values 1.02 | locus YCL011C, strain gbp2, hits give low values 1.01 | locus YCL016C, strain dcc1, hits give low values 0.985 | locus YCL029C, strain bik1, hits give low values 0.988 | locus YCL069W, strain vba3, hits give low values 1.01 | locus YCR088W, strain abp1, hits give low values 1 | locus YDL005C, strain med2, hits give low values 1.03 | locus YDL035C, strain GPR1, hits give low values 1.01 | locus YDL040C, strain nat1, hits give low values 1.01 | locus YDL074C, strain BRE1, hits give low values 1 | locus YDL101C, strain DUN1, hits give low values 0.988 | locus YDL185W, strain tfp1, hits give low values 0.992 | locus YDL192W, strain arf1, hits give low values 0.993 | locus YDR001C, strain nth1, hits give low values 1.01 | locus YDR069C, strain doa4, hits give low values 1.02 | locus YDR101C, strain arx1, hits give low values 1.01 | locus YDR137W, strain rgp1, hits give low values 1.01 | locus YDR150W, strain NUM1, hits give low values 0.995 | locus YDR159W, strain sac3, hits give low values 1.01 | locus YDR162C, strain NBP2, hits give low values 1.01 | locus YDR195W, strain ref2 1.03 | locus YDR297W, strain sur2, hits give low values 1.01 | locus YDR318W, strain mcm21, hits give low values 0.981 | locus YDR334W, strain swr1, hits give low values 1.01 | locus YDR335W, strain msn5, hits give low values 1.02 | locus YDR388W, hits give low values 0.987 | locus YDR392W, strain spt3, hits give low values 0.949 | locus YDR502C, strain sam2, hits give low values 0.986 | locus YEL003W, strain gim4, hits give low values 1.01 | locus YEL037C, strain rad23, hits give low values 1 | locus YEL061C, strain CIN8 (second series), hits give low values 1.02 | locus YEL061C, strain CIN8, hits give low values 0.995 | locus YER015W, strain faa2, hits give low values 1 | locus YER016W, strain bim1, hits give low values 1.02 | locus YER110C, hits give low values 0.979 | locus YER111C, strain swi4, hits give low values 1 | locus YER155C, strain BEM2 (second series), hits give low values 1.03 | locus YER155C, strain BEM2, hits give low values 0.987 | locus YER167W, strain BCK2, hits give low values 0.995 | locus YFR010W, strain ubp6, hits give low values 1.02 | locus YGL078C, strain dbp3, hits give low values 0.963 | locus YGL086W, strain mad1, hits give low values 1 | locus YGL167C, strain pmr1, hits give low values 1.02 | locus YGL173C, strain kem1, hits give low values 1.01 | locus YGL227W, strain vid30, hits give low values 1.01 | locus YGL240W, strain doc1, hits give low values 1.03 | locus YGL248W, strain PDE1, hits give low values 0.983 | locus YGL253W, strain hxk2, hits give low values 0.99 | locus YGR135W, strain pre9, hits give low values 0.941 | locus YGR252W, strain gcn5, hits give low values 0.944 | locus YHR013C, strain ard1, hits give low values 1.03 | locus YHR027C, strain rpn1, hits give low values 1.01 | locus YHR030C, strain SLT2, hits give low values 0.993 and 0.984 | locus YHR079C, strain IRE1 (second series), hits give low values 0.983 | locus YHR079C, strain IRE1, hits give low values 0.989 | locus YHR094C, strain hxt1, hits give low values 0.979 | locus YHR129C, strain ARP1, hits give low values 0.992 | locus YHR142W, strain chs7, hits give low values 1 | locus YHR200W, strain rpn10, hits give low values 0.978 | locus YIL066C, strain RNR3, hits give low values 0.994 | locus YIL073C, strain SPO22, hits give low values 0.973 | locus YIL125W, strain kgd1, hits give low values 0.978 | locus YIR030C, strain dcg1, hits give low values 0.987 | locus YJL092W, strain hpr5, hits give low values 1.01 | locus YJL095W, strain BCK1 (second series), hits give low values 1.01 | locus YJL095W, strain BCK1, hits give low values 0.977 and 0.994 | locus YJL115W, strain asf1, hits give low values 1.01 | locus YJL129C, strain trk1, hits give low values 1.01 | locus YJL134W, strain LCB3, hits give low values 0.995 | locus YJL154C, strain vps35, hits give low values 1.02 | locus YJL164C, strain tpk1, hits give low values 0.984 | locus YJL166W, strain qcr8, hits give low values 1.01 | locus YJL168C, strain set2, hits give low values 0.976 | locus YJL187C, strain SWE1 (second series), hits give low values 0.993 | locus YJR043C, strain POL32, hits give low values 1.02 | locus YJR066W, strain TOR1, hits give low values 0.942
